The supplement of paper PMC10127200
Counter-ions that a name gives are not always drawn.

What was measured:
Assay in all cases: Euclidean distance of Cell Painting phenotypic profile (signed KS, 77 features) to DMSO centroid (dimensionless distance); 5 or 10 uM (library dependent); higher = stronger phenotypic change vs DMSO (phenoactivity)
Conditions in all cases: 48 h
[1] = test system: 786-O
Outline: (§1)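 Five cancer lines and a healthy fibroblast line received library compounds at 10 or 5 uM (library-dependent, 0.1% DMSO final) for 48 h. Stained cells were imaged confocally at 20X (9 fields/well). Harmony extracted 77 features, each scored as a signed Kolmogorov-Smirnov statistic against same-plate vehicle wells. Profiles were plate-position corrected, correlation-weighted and replicate-averaged at the top dose. Phenoactivity is the Euclidean distance from each profile to the median vehicle profile.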

[2] = test system: A549
Outline: as §1

[3] = test system: DU145
Outline: as §1

[4] = test system: FB
Outline: as §1

[5] = test system: HEPG2
Outline: as §1

[6] = test system: OVCAR4
Outline: as §1

SMILES | Euclidean distance [1] | Euclidean distance [2] | Euclidean distance [3] | Euclidean distance [4] | Euclidean distance [5] | Euclidean distance [6]
CCC[C@H](NC(=O)[C@@H]1[C@H]2CCC[C@H]2CN1C(=O)[C@@H](NC(=O)[C@@H](NC(=O)c1cnccn1)C1CCCCC1)C(C)(C)C)C(=O)C(=O)NC1CC1 [Telaprevir (VX-950)] | 1.35 | 1.63 | 1.2 | 0.968 | 0.621 | 1.3
COC(=O)C1=CO[C@@H](O)[C@@H]2C(CO)=CC[C@H]12 [Genipin] | 1.19 | 1.13 | 0.882 | 1.15 | 0.828 | 1.35
C[C@@H](O[C@H]1OCCN(Cc2n[nH]c(=O)[nH]2)[C@H]1c1ccc(F)cc1)c1cc(C(F)(F)F)cc(C(F)(F)F)c1 [Aprepitant] | 1.15 | 1.83 | 0.905 | 1.05 | 1.43 | 1.3
COc1cc2c(Nc3ccc(NC(=O)c4ccccc4)cc3)ncnc2cc1OCCCN1CCOCC1 | 2.71 | 3.81 | 3.11 | 2.7 | 1.92 | 3.02
CN(C)CCc1c[nH]c2ccc(Cn3cncn3)cc12 [Rizatriptan Benzoate] | 1.43 | 1.08 | 1.46 | 2.54 | 1.06 | 2.42
NCC(=O)O [Glycine] | 1.61 | 0.971 | 0.929 | 1 | 0.776 | 1.93
O=C(O)CCC(=O)Nc1ccc(S(=O)(=O)Nc2nccs2)cc1 [Succinylsulfathiazole] | 0.988 | 0.655 | 0.789 | 1.1 | 1.01 | 2.02
CC1(C)OC(=O)NC1=O [5.5-Dimethyloxazolidine-2.4-dione] | 0.865 | 0.849 | 1.06 | 1.02 | 0.557 | 0.894
NCCc1c[nH]cn1 [Histamine 2HCl] | 1.32 | 0.957 | 0.954 | 1.22 | 0.814 | 0.832
Cn1cc(-c2ccc3nnc(C(F)(F)c4ccc5ncccc5c4)n3n2)cn1 | 0.466 | 2.03 | 0.962 | 1.2 | 0.706 | 1.08
C[C@@H](OC[C@@]1(c2ccccc2)CC[C@]2(CCC(=O)N2)CN1)c1cc(C(F)(F)F)cc(C(F)(F)F)c1 [Rolapitant] | 1.23 | 1.85 | 1.34 | 1.17 | 1.3 | 1.41
CC(NCCC(c1ccccc1)c1ccccc1)c1ccccc1 (centres undefined) [Fendiline hydrochloride] | 1.96 | 2.16 | 1.45 | 1.24 | 2.42 | 1.41
CCN(CC)CCOC(=O)c1ccc(N)cc1 [Procaine] | 0.916 | 0.935 | 0.941 | 1.08 | 1.37 | 0.75
Cc1cc([C@@H](C)Nc2ccccc2C(=O)O)c2nc(N3CCOCC3)cc(=O)n2c1 | 1 | 1.82 | 1.52 | 1.71 | 1.59 | 3.2
CNC(=O)c1ccccc1Sc1ccc2c(/C=C/c3ccccn3)n[nH]c2c1 [Axitinib] | 3.11 | 3.76 | 3.18 | 3.27 | 2.51 | 3.92
CCCCc1oc2ccc(NS(C)(=O)=O)cc2c1C(=O)c1ccc(OCCCN(CCCC)CCCC)cc1 [Dronedarone] | 4.33 | 4.18 | 3.45 | 3.39 | 4.6 | 3.76
CC1(C)S[C@@H]2[C@H](NC(=O)[C@H](N)c3ccccc3)C(=O)N2[C@H]1C(=O)OCOC(=O)[C@@H]1N2C(=O)C[C@H]2S(=O)(=O)C1(C)C [Sultamicillin] | 1.46 | 0.999 | 0.805 | 1.26 | 0.611 | 1.28
O=c1c2ccccc2nc2n1CCc1c-2[nH]c2ccccc12 [Rutaecarpine] | 0.752 | 1.05 | 1.52 | 1.22 | 1.08 | 1.48
NNC(=O)c1ccncc1 [Isoniazid] | 1.4 | 1.36 | 0.961 | 1.16 | 0.573 | 0.885
NCC[C@H](O)C(=O)N[C@@H]1C[C@H](N)[C@@H](O[C@H]2O[C@H](CN)[C@@H](O)[C@H](O)[C@H]2O)[C@H](O)[C@H]1O[C@H]1O[C@H](CO)[C@@H](O)[C@H](N)[C@H]1O [Amikacin disulfate] | 1.64 | 0.597 | 0.666 | 0.868 | 0.695 | 0.989
CC(=O)c1ccc(S(=O)(=O)NC(=O)NC2CCCCC2)cc1 [Acetohexamide] | 0.925 | 0.868 | 0.836 | 1.19 | 0.469 | 0.995
CCCN(CCC)S(=O)(=O)c1ccc(C(=O)O)cc1 [Probenecid] | 1.08 | 0.549 | 1.42 | 0.831 | 0.652 | 1.69
O=C1OC(CN2CCOCC2)CN1/N=C/c1ccc([N+](=O)[O-])o1 (centres undefined) [Furaltadone HCl] | 0.929 | 1.35 | 1.24 | 1.24 | 0.808 | 2.22
C[C@H](NC(=O)C(=O)Nc1ccccc1C(C)(C)C)C(=O)N[C@@H](CC(=O)O)C(=O)COc1c(F)c(F)cc(F)c1F [Emricasan] | 1.44 | 0.567 | 0.769 | 0.936 | 0.32 | 0.99
NC(N)=Nc1nc(CSCC/C(N)=N/S(N)(=O)=O)cs1 [Famotidine] | 1.72 | 0.931 | 1.5 | 1.11 | 2.27 | 1.1

SMILES | Euclidean distance [1] | Euclidean distance [2] | Euclidean distance [3] | Euclidean distance [4] | Euclidean distance [5] | Euclidean distance [6]
C[C@@H](Oc1cc(-c2cnn(C3CCNCC3)c2)cnc1N)c1c(Cl)ccc(F)c1Cl | 3.69 | 4.3 | 3.56 | 5.27 | 4.27 | 4.15
Cn1c(=O)c2c(ncn2CC2OCCO2)n(C)c1=O [Doxofylline] | 1.15 | 0.81 | 0.772 | 0.965 | 0.408 | 1.15
O=C(O)CCNC(=O)c1ccccc1 [Betamipron] | 0.807 | 1.17 | 1.01 | 0.869 | 0.988 | 1.34
CNC(=O)c1cc(Oc2ccc(NC(=O)Nc3ccc(Cl)c(C(F)(F)F)c3)c(F)c2)ccn1 [Regorafenib Monohydrate] | 2.14 | 2.35 | 1.71 | 1.8 | 1.82 | 1.76
COc1ccc(CCc2nc3cc(-c4c(C)noc4C)ccc3n2C[C@H](C)N2CCOCC2)cc1Cl | 2.58 | 1.55 | 0.967 | 1.73 | 1.67 | 1.78
O=C(CCc1ccc(O)cc1)c1c(O)cc(O)cc1O[C@@H]1O[C@H](CO)[C@@H](O)[C@H](O)[C@H]1O [Phlorizin] | 0.911 | 1.18 | 0.673 | 0.849 | 1.02 | 0.783
C=CC(=O)Nc1cc(Nc2nccc(-c3cn(C4CC4)c4ccccc34)n2)c(OC)cc1N(C)CCN(C)C | 5.66 | 5.01 | 3.44 | 2.32 | 2.67 | 1.92
COCC(=O)NC/C=C/c1ccc2ncnc(Nc3ccc(Oc4ccc(C)nc4)c(C)c3)c2c1 | 0.785 | 1.34 | 1.13 | 0.952 | 0.896 | 0.777
O=C(O)CSCC(=O)NC1CCSC1=O (centres undefined) [Erdosteine] | 0.988 | 1.09 | 1.06 | 1.07 | 1.27 | 1.1
CCCCCCNC(=O)n1cc(F)c(=O)[nH]c1=O [Carmofur] | 2.44 | 2.89 | 1.27 | 2.91 | 2.49 | 2.82
O=C1NCCc2[nH]c(-c3ccncc3)cc21 | 3.08 | 0.97 | 1.24 | 3.06 | 2.81 | 3.15
Cn1cc(/C=C/C(=O)c2cccc(F)c2)cc1/C=C/C(=O)NO | 1.27 | 1.61 | 0.756 | 1.27 | 0.359 | 0.539
COc1cc2c(cc1O)CC[C@@H]1[C@@H]2CC[C@]2(C)[C@@H](O)CC[C@@H]12 [2-Methoxyestradiol (2-MeOE2)] | 2.47 | 2.67 | 2.66 | 2.05 | 2.07 | 2.42
CN(NC(=O)CC(=O)NN(C)C(=S)c1ccccc1)C(=S)c1ccccc1 [Elesclomol (STA-4783)] | 5.12 | 5.4 | 4.86 | 6.42 | 1.29 | 6.01
O=c1c(O)c(-c2cc(O)c(O)c(O)c2)oc2cc(O)cc(O)c12 [Myricetin] | 0.872 | 2.24 | 2.15 | 1.76 | 1.1 | 2.1
CN1[C@@H]2CC[C@H]1C[C@@H](OC(c1ccccc1)c1ccccc1)C2 [Benztropine mesylate] | 1.38 | 0.973 | 1.51 | 1.56 | 1.19 | 1.21
CC/C(=C(\c1ccccc1)c1ccc(OCCN(C)C)cc1)c1ccccc1 [Tamoxifen Citrate] | 1.05 | 2.39 | 1.36 | 1.45 | 1.5 | 1.36
CCNC(=O)CC[C@H](N)C(=O)O [L-Theanine] | 1.64 | 1.8 | 1.57 | 2.05 | 1.4 | 2.17
O=c1oc2ccccc2c(O)c1Cc1c(O)c2ccccc2oc1=O [Dicoumarol] | 0.633 | 0.618 | 0.712 | 0.872 | 0.701 | 0.783
Clc1ccc(C(c2ccccc2Cl)C(Cl)Cl)cc1 (centres undefined) [Mitotane] | 0.994 | 0.919 | 1.27 | 1.79 | 1.84 | 1.45
CN1C(C(=O)Nc2ccccn2)=C(O)c2sccc2S1(=O)=O [Tenoxicam] | 0.866 | 1.16 | 1.02 | 0.733 | 2.05 | 1.22
Cc1ccc(NC(=O)c2ccc(CN3CCN(C)CC3)cc2)cc1Nc1nccc(-c2cccnc2)n1 [Imatinib Mesylate (STI571)] | 1.63 | 2 | 1.67 | 2.28 | 1.61 | 1.55
CC(=O)Nc1nnc(S(N)(=O)=O)s1 [Acetazolamide] | 1.03 | 0.669 | 0.642 | 0.704 | 0.604 | 1.08
CCc1nn(CCCN2CCN(c3cccc(Cl)c3)CC2)c(=O)n1CCOc1ccccc1 [Nefazodone hydrochloride] | 1.29 | 1.42 | 1.27 | 1.04 | 1.67 | 0.618
